The source of these data is PubChem BioAssay (NCI).

The nature of test [1]: NCI Yeast Anticancer Drug Screen. Data for the rad50 strain (AID 155).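 Further: 0% = growth of vehicle-only cultures of the same strain.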 The settings on record: S. cerevisiae rad50 strain growth inhibition; at 50.0 µM; hits give high values. An outline of the steps: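 Growth of the mutant yeast was measured after compound exposure and referenced to vehicle-treated cultures.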
Test [2] in a line: NCI Yeast Anticancer Drug Screen. Data for the mec2-1 strain (AID 157). The settings on record: S. cerevisiae mec2-1 strain, at 50.0 µM, hits give high values. The method in brief:
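Cells of the genetically defined mec2-1 yeast strain are incubated with test compound. Inhibition of growth is calculated against vehicle-treated controls.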

Test [3] in a line: NCI Yeast Anticancer Drug Screen. Data for the sgs1 mgt1 strain (AID 161).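 Further: 0% = growth of cultures given vehicle only.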 The settings on record: S. cerevisiae sgs1 mgt1 strain, at 50.0 µM, hits give high values. An outline of the steps: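 Test agents were incubated with a DNA-repair-mutant yeast strain. Growth was then read and compared against vehicle-treated controls.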
Test [4] is described as follows: NCI Yeast Anticancer Drug Screen. Data for the cln2 rad14 strain (AID 165).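 Further: 0% = growth equal to vehicle treated cultures.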 The settings on record: S. cerevisiae cln2 rad14 strain, at 50.0 µM, hits give high values. The method in brief: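 The screen exposed genetically defined yeast (cln2 rad14) to test compounds and scored growth inhibition relative to vehicle-treated controls.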
A short description of test [5]: NCI Yeast Anticancer Drug Screen. Data for the bub3 strain (AID 167). The settings on record: S. cerevisiae bub3 mutant strain, at 50.0 µM, hits give high values. An outline of the steps:
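Whole-cell yeast assay. The mutant strain was incubated with compounds, and growth inhibition was determined by comparison with vehicle-treated cells.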

Test [6] in a line: NCI Yeast Anticancer Drug Screen. Data for the mlh1 rad18 strain (AID 175). The settings on record: S. cerevisiae mlh1 rad18 strain growth inhibition; at 50.0 µM; hits give high values. An outline of the steps: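 Compound-treated yeast growth, normalised to vehicle controls. Strain bears defined DNA repair mutations.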

Compounds without any hit were thinned out: in the full panel of roughly 79,000, 15% have a hit. A number with no mark means an inactive call. Activity calls are given as the source filed them. No stated cut-off is given here; in the data, active means growth inhibition above about 70%; inactive means the rest.

As for `C[Si](C)(C)/C(=N/Nc1ccc([N+](=O)[O-])cc1[N+](=O)[O-])c1ccccc1`, the growth inhibition in test [1] is -13.2%; in test [2], 9.9%; in test [3], -12.9%; in test [4], -13.6%; in test [5], -7.9%; in test [6] it was -7.15%.
Consider `O=C(/C(=C(/[O-])C(F)(F)F)[n+]1cccc2ccccc21)C(F)(F)F`, for which the growth inhibition was -8.6% in test [1]; -4.65% in test [2]; -11.2% in test [3]; -10.4% in test [4]; -1.4% in test [5]; 5.2% in test [6].
Turning to `O=C1C(=O)C([n+]2cccc3ccccc32)=C([O-])C2=C1C1c3ccccc3C2c2ccccc21`, the growth inhibition in test [1] was 98.8% (active); in test [2], 98.4% (active); in test [3] it was 98.9% (active); in test [4] it was 98.8% (active); in test [5] it was 91% (active); in test [6], 98.6% (active).
For the molecule `C=CCCCCCCCCCCC`, the growth inhibition was -11.3% in test [1]; -11.2% in test [2]; -14.1% in test [3]; 11.7% in test [4]; 1.95% in test [5]; -4.9% in test [6].
`NC(=O)SCC(=O)Nc1ccc2cccc3c2c1CC3`: the growth inhibition is 66.2% in test [1]; 60.3% in test [2]; 80% (active) in test [3]; 61.6% in test [4]; 74.3% (active) in test [5]; 85.2% (active) in test [6].
For `C[C@H](CCC(c1ccccc1)c1ccccc1)[C@H]1CC[C@H]2[C@@H]3CC[C@@H]4C[C@H](O)CC[C@]4(C)C3=CC[C@]12C`, the growth inhibition in test [1] is 1.7%; in test [2], -15.3%; in test [3] it was 4.1%; in test [4] it was 24.8%; in test [5] it was -1.75%; in test [6], 9.45%.
Regarding `COc1cc(C(=O)c2cocc2C(=O)c2ccc3c(c2)OCO3)cc(OC)c1OC`, the growth inhibition in test [1] was -17.2%; in test [2], -33.3%; in test [3], -10.3%; in test [4], -18.4%; in test [5] it was -25.6%; in test [6] it was -14.8%.
For `O=C1c2ccccc2C(O)(C#Cc2ccccc2)c2c1c(-c1ccccc1)c1ccccc1c2-c1ccccc1` (stereo unspecified), the growth inhibition is 14.7% in test [1]; 6.15% in test [2]; 15.7% in test [3]; 9.75% in test [4]; -8.3% in test [5]; 10.4% in test [6].
Turning to `O=C(O)c1ccccc1C(=O)OCC1CCCc2ccccc21` (stereo unspecified), the growth inhibition in test [1] was 11.7%; in test [2], 45.7%; in test [3] it was 41.5%; in test [4] it was -100%; in test [5], 43.5%; in test [6], 46%.
Consider `N#C/C(N)=C(/C#N)N=Cc1ccccc1`, for which the growth inhibition in test [1] was 15.9%; in test [2], 21.3%; in test [3], 8.4%; in test [4] it was -64.4%; in test [5] it was 7.2%; in test [6] it was 18.9%.
As to `CN(C)c1ccc(/C=C2\N=C(c3ccc([N+](=O)[O-])cc3)OC2=O)cc1`, the growth inhibition in test [1] was 1.35%; in test [2] it was -6.75%; in test [3], 17.1%; in test [4] it was 6.95%; in test [5], 14.9%; in test [6], 7.55%.
With `CCCCCCCCCCCCCCC1CC(=O)OC1=O` (stereo unspecified), the growth inhibition is -22.6% in test [1]; -30.1% in test [2]; -9.55% in test [3]; 0.5% in test [4]; -10.8% in test [5]; -31.8% in test [6].
For `OC1C=COC2COC(c3ccccc3)OC12` (stereo unspecified), the growth inhibition in test [1] is 4.1%; in test [2], -8.95%; in test [3] it was 6.1%; in test [4], -21.1%; in test [5], -5.4%; in test [6] it was 10.2%.
For `Nc1ccc(Cl)cc1N=Cc1ccccc1[N+](=O)[O-]`, the growth inhibition in test [1] is 35.5%; in test [2] it was 13.8%; in test [3] it was 49.5%; in test [4] it was -47.5%; in test [5], 17.6%; in test [6], 12.9%.
Consider `O=C(O)C(CSC(c1ccccc1)(c1ccccc1)c1ccccc1)Nc1ccccc1[N+](=O)[O-]` (stereo unspecified), for which the growth inhibition was 99% (active) in test [1]; 99.2% (active) in test [2]; 99.4% (active) in test [3]; 98% (active) in test [4]; 98.3% (active) in test [5]; 99.2% (active) in test [6].
`CC(=O)N(C)c1ccc(NC(=O)Cc2ccccc2)cc1`: the growth inhibition in test [1] is 12.7%; in test [2] it was 22.7%; in test [3] it was 23.6%; in test [4], 9.95%; in test [5], 35.5%; in test [6], -2.35%.
Consider `Cc1ccccc1/C=C1/N=C(c2ccccc2)OC1=O`, for which the growth inhibition was -27.3% in test [1]; -17.4% in test [2]; -19.7% in test [3]; 0.9% in test [4]; -14.4% in test [5]; -6.85% in test [6].
Take `COC(=O)c1cccc(Cl)n1`: the growth inhibition in test [1] is 4.7%; in test [2], -16.8%; in test [3], -6.95%; in test [4], 1.05%; in test [5] it was 10.4%; in test [6] it was 7.85%.
`O=[N+]([O-])c1ccc2[nH]ncc2c1`: the growth inhibition is 19.2% in test [1]; -8.05% in test [2]; 0.35% in test [3]; -3.15% in test [4]; 8.45% in test [5]; 13.7% in test [6].
In the case of `C=C1c2ccccc2N(S(=O)(=O)c2ccc(C)cc2)C12CCCCC2`, the growth inhibition in test [1] is 3.9%; in test [2], 14.6%; in test [3], -10.2%; in test [4], -3.2%; in test [5], -0.7%; in test [6] it was -6%.
With `CCn1c(=O)c(C(=O)O)c(Cl)c2cc3c(cc21)OCO3`, the growth inhibition in test [1] was 10.3%; in test [2], 9%; in test [3] it was 17.5%; in test [4], 18.9%; in test [5] it was 6.15%; in test [6] it was 38.2%.
